# Assay outcomes from PubChem.
# Hits are enriched below; roughly 1.5% of the tested compounds scored in any of these assays.
# BRCA1 expr act: BRCA1 expression activation; MCF7-BRCA1-FFLuc reporter, luminescence, 48 h; response scale: scaled: vehicle 0%, 10 µM genistein 100%; Potency, µM (highest dose often 46.1 µM), inactives show at the highest dose activation, usual class: activators; 1.1% of 380,000 active; AID 624202; note: potency is the fitted concentration of half-maximal effect; nearly all actives have a fitted effect of over 80% in size
#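 48 h compound treatment of MCF7-BRCA1-FFLuc cells (phenol-red free MEM, 37 °C), then 15 min with luciferase substrate and luminescence imaging.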
# mIDH1 inhibitor: inhibitors of human mutant IDH1 R132H. IDH1-R132H enzyme, NADPH consumption, diaphorase/resazurin fluorescence. Potency, µM (doses to about 76.6 µM), without a hit: at the top dose activity change, negative = inhibition, most hits filed as inhibitors. 0.093% of 390,000 active. AID 602179; note: potency is the fitted concentration of half-maximal effect; % is set by controls: 0 for no effect and ±100 for the full control effect; nearly all actives have a fitted effect of over 65% in size
# Target sequence (O75874 whole entry R132H, stated change not applied): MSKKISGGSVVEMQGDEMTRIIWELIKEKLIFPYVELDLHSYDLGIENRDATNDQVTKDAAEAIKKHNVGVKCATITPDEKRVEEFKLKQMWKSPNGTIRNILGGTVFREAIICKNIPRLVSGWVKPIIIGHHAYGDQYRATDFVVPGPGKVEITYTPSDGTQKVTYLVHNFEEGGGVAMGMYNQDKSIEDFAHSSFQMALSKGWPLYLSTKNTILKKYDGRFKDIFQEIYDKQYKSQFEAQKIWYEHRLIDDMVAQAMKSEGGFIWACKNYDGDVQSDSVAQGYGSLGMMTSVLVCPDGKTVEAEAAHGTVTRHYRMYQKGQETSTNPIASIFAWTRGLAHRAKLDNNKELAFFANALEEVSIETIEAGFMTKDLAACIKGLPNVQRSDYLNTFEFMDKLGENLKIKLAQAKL
#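 IDH1-R132H (0.5 ug/mL) preincubated 30 min with compound, then NADPH (0.016 mM) and alpha-KG (2 mM) added; 80 min at RT, pH 7.5. Remaining NADPH coupled via diaphorase/resazurin to fluorescence (540/590 nm); concentration-response curves normalized to no-enzyme control.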
# IL-2 act: activates IL-2 in a cell-based reporter assay; AID 652025; activation, % (series mostly up to about 46 µM); IL-2 activation reporter assay, cell-based qHTS; stimulated with anti-CD3/CD4/CD28 beads; in transgenic mouse T cells; 0.065% of 360,000 active; in the data active = activation above about 50%; inconclusive = mostly about 30% to 49%; note: 0% is about no effect
#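 Readout: EGFP and DsRed signals by fluorescent plate cytometry. Unstimulated transgenic mouse T cells received compound 60 min before antibody-bead stimulation, then incubated 18 h at 37 degrees C.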
# gsp ag: activates gsp, the McCune-Albright syndrome mutation | Potency, µM (top dose mostly 76.9 µM), inactives show at the highest dose activation (cAMP increase), usual class: activators | AID 624287 | gsp mutant cells, cAMP HTRF, 30 min | 0.13% of 340,000 active; active = well fitted activation curve with a large enough effect; inconclusive = small, poorly fitted or top-dose-only effect, or another doubt; inactive = no such curve, though single readings can be large or run the other way; cell line not stated here;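 note: phosphodiesterase inhibitor Ro 20-1724 added with compounds to block cAMP breakdown; potency is the fitted concentration of half-maximal effect; nearly all actives have a fitted effect of over 60% in size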
#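 Cells in DMEM/10% FBS with G418 were pretreated with compounds in DMSO plus […] (300 uM stock) for 30 min at 37C. cAMP was measured by HTRF (cAMP-d2 plus anti-cAMP antibody-K) after 30 min at room temperature.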
# gsp antag: antagonizes gsp, the McCune-Albright syndrome mutation | gsp-mutant cells, cAMP HTRF, 30 min | Potency, µM (series often up to 76.9 µM), inactives show at the highest dose activity change, negative = inhibition, most hits filed as inhibitors | 0.4% of 340,000 active | AID 624288; calls by dose curve; cell line not stated here;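 note: intracellular cAMP measured with PDE inhibitor Ro 20-1724 present during compound exposure; potency is the fitted concentration of half-maximal effect; % is set by controls: 0 for no effect and ±100 for the full control effect; nearly all actives have a fitted effect of over 65% in size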
#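 Cells in G418 medium, seeded 16-24 h, 37C; buffer exchange to DPBS + 1 mM CaCl2, 0.5 mM MgCl2, 0.05% BSA; cpds in DMSO + […] (300 uM stock), 30 min 37C; HTRF cAMP detection.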
# The depositor's hits bear a star; ? = inconclusive; . = no result shown; [ ] = remark or other dose. Unless noted, calls come from the whole dose curve; as a rule, active = well fitted curve in the direction sought with a large enough effect; inconclusive = small, poorly fitted or top-dose-only effect, or another doubt; inactive = no such curve, though single readings can be large; an effect the other way counts as inactive or inconclusive.
SMILES,BRCA1 expr act,mIDH1 inhibitor,IL-2 act,gsp ag,gsp antag
Cc1nn(CCOc2ccccc2)c(=O)n1-c1c(F)cccc1F,5.6µM*,2%,2,-11%,4%
COCc1nnc(NC(=O)C2CCN(C(=O)c3ccccc3)CC2)s1,0%,.,.,.,.
Cc1ccc(-n2ncc(C(=O)NCCCN3CCN(c4cccc(Cl)c4)CC3)c2-n2cccc2)cc1,.,-12%,.,.,.
COc1ccc(C2C(C#N)=C(N)N(c3sc4c(c3C#N)CCCC4)C3=C2C(=O)CC(C)(C)C3)cc1 (configuration not stated),-63%,-10%,3,-50%,-7%
CCN(CC)C(=O)CSC(=Nc1ccccc1F)NC#N,11µM*,0%,0,11%,-1%
CNc1nc(C)c(C(=O)OCc2ccccc2)s1,11µM*,3%,-1,-22%,-17%
O=C(NCCc1ccccc1)c1ccc(Br)o1,7.1µM*,9%,0,.,2%
COC(=O)C[C@H](NC(=O)Cn1cnc(C(=O)Nc2ccc(C)c(C)c2)n1)C(=O)OC,22%,-14%,1,.,7%
COCC(=O)N1CCC2CC1c1c(-c3ccc(C(F)(F)F)cc3)cccc12 (configuration not stated),1%,5%[38.3 µM],0,.,0%
CCOC(=O)C1CCN(C(=O)c2sc3ncn(CC(=O)N4CCCCC4)c(=O)c3c2C)CC1,2%,0%,-1,16µM*,.
O=C(CSc1ccc(-c2ccco2)nn1)NCc1ccccc1Cl,-19%,4%,0,11µM*,17%
COc1ccc(CC(=O)Nc2cccc(-c3nnc(-c4cccc(C)c4)o3)c2)cc1OC,0%,4%,-1,16%,32µM*
CC1(C)CC(=O)c2sc(NC(=O)C(C)(C)C)nc2C1,7.9µM*,0%,-1,26%,4%
CCNC(=O)/C(C#N)=C/c1c(N2CCN(C)CC2)nc2c(C)cccn2c1=O,1%,2%,-2,-2%[15.4 µM],10%
Cc1cc(C(=O)NCCN2C(=O)S/C(=C\c3cccs3)C2=O)ccc1[N+](=O)[O-],71%,-5%,0,5%,25µM*
FC(F)(F)c1nc(N2CCCC2)ncc1-c1nnnn1-c1ccccc1,-68%,3%,-2,-35%,35µM*
Cc1ccc2[nH]c(=O)c(CN(CCO)Cc3nnnn3Cc3ccco3)cc2c1,-5%,.,.,.,.
O=C(Nc1ccc(F)cc1)c1ccc2nc[nH]c2c1,30%,4%,13,-8%,-10%
Cc1cccc(N2CCN(C(=O)CCCSc3nc4ccccc4[nH]3)CC2)c1C,-71%,10%,-1,-3%,45µM*
CC(=O)c1c(C)[nH]c(C(=O)Nc2ccc(N3CCCCCC3)cc2)c1C,-40%,10%,-1,-74%,.
Cc1ccc(Nc2nc(CSc3nnc(-c4ccccc4C)n3C)cs2)cc1,45%,-1%,0,-1%,-17%
O=C(CNC(=O)c1ccccc1)OCC(=O)c1ccccc1,-4%,.,.,.,.
COc1ccc(/C=N\NC(=O)c2ccccc2OC)cc1COc1c(F)c(F)c(F)c(F)c1F,-76%,4%,-1,-6%[15.4 µM],40µM*
COc1ccc2c(c1)O[C@@H](c1cccc(C(F)(F)F)c1)[C@H](OC(=O)Nc1ccc(OC(F)F)cc1)C2=O,-44%,-6%,-4,8%,11µM*
C/C(NC(=O)c1cccc(F)c1)=C1/C(=O)C[C@@H]2[C@H]1C2(C)C,?,2%,-1,6%,-31%
SMILES,BRCA1 expr act,mIDH1 inhibitor,IL-2 act,gsp ag,gsp antag
CCn1ccnc1CN(C)C(=O)c1cc(COc2ccc(OC)c3ccccc23)on1,-13%,8%,-3,?,?
Cc1ccc(OCC(=O)O/N=C(\N)c2ccccn2)cc1,6.3µM*,-2%,-4,9%[15.4 µM],7%
Cc1csc(Nc2ccc(Cl)cc2)n1,?,5%,-1,4%[15.4 µM],-3%
CC(=O)Nc1cccc(OCC(=O)Nc2sccc2C(N)=O)c1,4µM*,0%,0,-9%,-9%
C=CCn1c(N)c(C(=O)Nc2ccc(C)cc2)sc1=S,1.3µM*,0%,-2,-30%,13%
Cc1ccc(/C=C/C(=O)NCCCc2ccccc2)cc1,-18%,9%,0,?,3%
COc1cccc(CNC(=O)c2ccc(Cn3c(SCc4ccccc4)nc4cccnc43)cc2)c1,.,0%,.,.,.
O=C1CC(c2ccccc2)Cc2[nH]c(=O)c(C(=O)O)cc21 (configuration not stated),12%,.,.,.,.
COC(=O)c1sccc1NC(=O)CN(C)NS(=O)(=O)c1ccc(F)cc1,-51%,5%,0,-1%,50µM*
CCc1nnc(NC(=O)c2ccc(COc3ccc(C)cc3)o2)s1,5µM*,7%,-1,0%,2%
N#Cc1ccccc1NC(=O)CN1CCN(Cc2ccccc2)CC1,-17%,4%,-1,0%[15.4 µM],35µM*
O=C(N/N=C/c1ccc(OCc2ccccc2)cc1)c1cc[n+](Cc2ccccc2)cc1,3.5µM*,3%,0,12%[15.4 µM],-9%
COc1cc2c(cc1OC)C(C)N(C(=O)c1cc3c(s1)-c1c(C)cccc1OC3)CC2 (configuration not stated),-3%,1%,-4,-70%,35µM*
O=C(Nc1cccc(-c2cnc3ccccc3n2)c1)c1ccccc1,18%,1%,-3,11%,7%
CN(C)CCCCCCNc1nccc(N2CCN(C)CC2)n1,-3%,.,.,.,.
COc1cc(Cl)c(C)cc1NC(=O)CCc1nc2cccnc2n1-c1ccccc1,.,3%,.,.,.
O=C(O)c1ccc(/C=N/N2CCN(c3ccccc3)CC2)cc1,4.5µM*,-6%,-1,-3%,-9%
CC1=C(C(=O)Nc2ccc(C(=O)N3CCN(c4cccc(Cl)c4)CC3)cc2)SCCO1,10%,-1%,-1,30%,?
Cc1ccc(NS(=O)(=O)c2ccccc2)c(C)c1,0%,.,.,.,.
COc1cc(C2(c3ccc(O)c(OC)c3)C(=O)N(C)c3ccc(Br)cc32)ccc1O,-28%,-13%,1,24%,-1%
Cc1ccsc1/C=N/n1cnc2sc(C)c(C)c2c1=O,11µM*,11%,0,-24%,-1%
O=C(Nc1cccnc1)c1cc2c(ccc3ccccc32)o1,13µM*,-2%,-2,-17%,5%
CCOc1ccccc1NC(=O)COC(=O)C(CC)c1ccccc1 (configuration not stated),9%,8%,-1,25%,10µM*
C=C1C=C(C)n2ncc(C(=O)Nc3cccc4cnccc34)c2N1,-7%,.,.,.,.
COc1cccc(OCc2cc(C(=O)NCc3ccccn3)no2)c1,13µM*,-5%,2,-11%,-5%
CCc1cc2c(=O)nc3n(c2s1)Cc1ccccc1/C3=C(/O)c1ccccc1Cl,-13%,3%,-7,-17%,-32%
COc1ccc(/C=C/c2ccnc3ccccc23)cc1,0%,.,.,.,.
O=C(Nc1ccccc1N1CCCC1)c1ccc(Br)o1,33%,-2%,1,7%,-16%
